Results with a measured potency or affinity are listed apart. Activity calls are given as the source filed them.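 The calls were made as follows: active = fitted half-maximal dose no more than twice the top valid tested dose, for compounds that lower signal; inconclusive = fit invalid, or curve flat with activity between -70 and -30; inactive = potency past limit, curve flat within ±30, or signal increasing.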
Biological target: NAD-dependent protein deacylase sirtuin-5, mitochondrial (Homo sapiens) (UniProt Q9NXA8)
Experiment: SIRT5 deacylase inhibitors, dose response, biochemical, fluorescence imaging, cherry-pick, set 6 (AID 720597);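 also: lower AMC signal can also come from blocking the trypsin step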

Sequence of NAD-dependent protein deacylase sirtuin-5, mitochondrial (Homo sapiens) (Q9NXA8 whole entry, looked up): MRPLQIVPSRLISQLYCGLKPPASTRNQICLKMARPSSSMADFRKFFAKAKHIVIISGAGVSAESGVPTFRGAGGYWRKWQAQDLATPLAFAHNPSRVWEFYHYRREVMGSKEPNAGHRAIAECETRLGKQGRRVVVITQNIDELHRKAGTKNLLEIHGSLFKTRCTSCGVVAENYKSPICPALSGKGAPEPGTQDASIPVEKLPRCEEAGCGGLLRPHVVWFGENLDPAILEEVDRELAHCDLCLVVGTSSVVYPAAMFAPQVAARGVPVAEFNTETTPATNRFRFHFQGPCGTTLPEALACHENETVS

SMILES | outcome
C[C@@H]1CN([C@H](C)CO)S(=O)(=O)c2ccc(/C=C/c3ccccc3)cc2O[C@@H]1CN(C)Cc1ccccc1 | inactive
CC(C)NC(=O)Nc1ccc2c(c1)C(=O)N([C@H](C)CO)C[C@H](C)[C@H](CN(C)Cc1ccc(-c3ccccc3)cc1)O2 | inactive
O=C(C[C@H]1CC[C@H]2[C@@H](COC[C@@H](O)CN2S(=O)(=O)c2cccc(Cl)c2)O1)Nc1ccc(-c2ccccc2)cc1 | inactive
C[C@H](CO)N1C[C@H](C)[C@H](CN(C)C(=O)Nc2cc(F)ccc2F)Oc2cc(/C=C/c3ccccc3)ccc2S1(=O)=O | inactive
C[C@@H]1CCCCO[C@H](CN(C)C(=O)Nc2ccc(C(F)(F)F)cc2)[C@H](C)CN([C@H](C)CO)C(=O)c2cc(NS(=O)(=O)c3ccc(Cl)cc3)ccc2O1 | inactive
CCCC#Cc1ccc([C@H]2[C@H]3CN(S(=O)(=O)Cc4ccccc4)CCCCN3[C@H]2CO)cc1 | inactive
COc1ccc(CN(C)C[C@H]2OCCCC[C@H](C)Oc3ccc(N(C)C)cc3C(=O)N([C@H](C)CO)C[C@H]2C)cc1 | inactive
O=C(CC1CC1)N1[C@@H](CO)[C@@H]2c3ccccc3N(S(=O)(=O)c3ccc(F)cc3)C[C@@H]21 | inactive
CCCC#Cc1ccc([C@@H]2[C@H]3CN(S(=O)(=O)Cc4ccccc4)CCCCN3[C@H]2CO)cc1 | inactive
C[C@@H]1CCCCO[C@H](CN(C)Cc2ccc(C(F)(F)F)cc2)[C@H](C)CN([C@H](C)CO)C(=O)c2cc(NC(=O)c3ccncc3)ccc2O1 | inactive
Cc1ccc(S(=O)(=O)N(C)C[C@H]2OCCCC[C@H](C)Oc3ccc(NS(=O)(=O)c4ccc(F)cc4)cc3C(=O)N([C@H](C)CO)C[C@H]2C)cc1 | inactive
COc1ccc(S(=O)(=O)N(C)C[C@@H]2OCCCC[C@@H](C)Oc3ccc(NS(=O)(=O)c4ccc(F)cc4)cc3C(=O)N([C@@H](C)CO)C[C@@H]2C)cc1 | inactive
C[C@H]1CN([C@@H](C)CO)C(=O)c2ccccc2-c2ccccc2CO[C@H]1CN(C)Cc1ccc(F)cc1 | inactive
C[C@H]1CN([C@@H](C)CO)C(=O)c2cc(C#Cc3cccc(F)c3)cnc2O[C@@H]1CN(C)CC1CCCC1 | inactive
C[C@H](CO)N1C[C@H](C)[C@@H](CN(C)C(=O)c2ccc3c(c2)OCO3)Oc2cc(/C=C/c3ccccc3)ccc2S1(=O)=O | inactive
CN(C)C(=O)[C@@H]1[C@@H](CO)[C@@H]2Cn3c(ccc(-c4ccccc4)c3=O)[C@H]1N2CCc1ccccc1 | inactive
O=C(C[C@@H]1CC[C@H](NS(=O)(=O)c2ccc(F)cc2)[C@H](CO)O1)N1CCN(c2ccccc2)CC1 | inactive
C[C@@H]1CN([C@@H](C)CO)C(=O)c2cc(C#CC3CCCCC3)cnc2O[C@H]1CN(C)S(=O)(=O)c1cccc(F)c1 | inactive
C[C@@H]1CN([C@@H](C)CO)C(=O)Cc2cc(NC(=O)Nc3ccc(F)cc3)ccc2O[C@H]1CN(C)C | inactive

SMILES | outcome
C[C@@H]1CN([C@H](C)CO)S(=O)(=O)c2ccc(C#C[C@@H](C)O)cc2O[C@H]1CN(C)Cc1ccc(-c2ccccc2)cc1 | inactive
C[C@H](CO)N1C[C@H](C)[C@H](CN(C)S(=O)(=O)c2ccc(Cl)cc2)OCCCC[C@H](C)Oc2ccc(NS(=O)(=O)c3ccc(F)cc3)cc2C1=O | inactive
COc1ccc(S(=O)(=O)Nc2ccc3c(c2)C(=O)N([C@@H](C)CO)C[C@@H](C)[C@H](CN(C)Cc2ccc(-c4ccccc4)cc2)O3)cc1 | inactive
C[C@@H]1CN([C@@H](C)CO)C(=O)c2cccc(NS(=O)(=O)c3cn(C)cn3)c2O[C@H]1CN(C)C(=O)Nc1cccc2ccccc12 | inactive
CC(C)CC#Cc1ccc2c(c1)O[C@@H](CN(C)S(=O)(=O)c1cccc(F)c1)[C@@H](C)CN([C@H](C)CO)S2(=O)=O | inactive
CCCN1C[C@H](C)[C@@H](OC)CN(C)C(=O)c2cc(NS(=O)(=O)c3ccccc3)ccc2OC[C@H]1C | inactive
O=S(=O)(c1ccc(F)cc1)N1CCCCN2[C@@H](CO)[C@H](c3ccc(C#CC4CCCC4)cc3)[C@@H]2C1 | inactive
O=S(=O)(c1ccc(F)cc1)N1CCCCN2[C@H](CO)[C@@H](c3ccc(-c4ccccc4F)cc3)[C@H]2C1 | inactive
CNC[C@H]1Oc2ccc(NC(=O)Nc3ccc(F)cc3)cc2CC(=O)N([C@H](C)CO)C[C@@H]1C | inactive
C[C@@H]1CN([C@H](C)CO)C(=O)c2cccc(N(C)C)c2O[C@@H]1CN(C)C(=O)NC1CCCCC1 | inactive
COc1cccc(C(=O)Nc2ccc3c(c2)C(=O)N(C)C[C@H](OC)[C@@H](C)CN(CCc2ccccc2)[C@H](C)CO3)c1 | inactive
Cc1noc(C)c1NC(=O)Nc1ccc2c(c1)C(=O)N([C@H](C)CO)C[C@H](C)[C@@H](CN(C)C(=O)Nc1ccc(C(F)(F)F)cc1)OCCCC[C@H](C)O2 | inactive
COc1cccc(CN(C)C[C@@H]2OCc3ccccc3-c3c(n(C)c4ccccc34)C(=O)N([C@H](C)CO)C[C@H]2C)c1 | inactive
C[C@H]1CN([C@@H](C)CO)S(=O)(=O)c2ccc(/C=C/c3ccccc3)cc2O[C@@H]1CN(C)C(=O)Nc1ccc(F)cc1 | inactive
C[C@@H]1CN([C@H](C)CO)S(=O)(=O)c2ccc(/C=C/c3ccccc3)cc2O[C@H]1CN(C)C(=O)NC1CCCCC1 | inactive
COc1ccc(S(=O)(=O)Nc2ccc3c(c2)C(=O)N([C@@H](C)CO)C[C@@H](C)[C@H](CN(C)Cc2ccc(C(F)(F)F)cc2)OCCCC[C@H](C)O3)cc1 | inactive
CCCNC(=O)N1CC(=O)N2[C@H](CO)[C@@H](c3ccc(-c4ccc(F)cc4)cc3)[C@@H]2C1 | inactive
O=C(CN1CCOCC1)NCC[C@@H]1CC[C@H](NC(=O)Nc2ccc(F)cc2)[C@H](CO)O1 | inactive
CO[C@@H]1CC[C@@H]2CCN(C)C(=O)C[C@H](c3ccccc3)CN(C)C(=O)c3cccc(C#N)c3OC[C@@H]1O2 | inactive

SMILES | outcome
C[C@H]1CN([C@@H](C)CO)S(=O)(=O)c2ccc(C#Cc3cccc(F)c3)cc2O[C@@H]1CN(C)S(=O)(=O)c1ccccc1F | inactive
CCN1[C@H](C(=O)NCc2ccccc2)[C@@H](CO)[C@@H]2Cn3c(ccc(-c4ccncc4)c3=O)[C@@H]21 | inactive
COc1ccc(C#Cc2ccc([C@H]3[C@@H](CO)N4C(=O)CN(C(C)=O)C[C@H]34)cc2)cc1 | inactive
C[C@@H]1CN([C@@H](C)CO)S(=O)(=O)c2ccc(C#CC3CC3)cc2O[C@@H]1CN(C)Cc1ccccc1F | inactive
COc1ccc(S(=O)(=O)Nc2ccc3c(c2)CC(=O)N([C@@H](C)CO)C[C@H](C)[C@H](CN(C)Cc2ccc(C(F)(F)F)cc2)O3)cc1 | inactive
CN(C)C(=O)[C@H]1[C@H](CO)[C@H]2Cn3c(ccc(-c4ccc(F)cc4)c3=O)[C@@H]1N2CCc1ccccc1 | inactive
O=C1CN(S(=O)(=O)c2ccccc2)C[C@@H]2[C@H](c3ccc(C#Cc4ccccc4)cc3)[C@H](CO)N12 | inactive
C[C@@H]1CN([C@H](C)CO)C(=O)c2cc(NS(=O)(=O)c3ccc(Cl)cc3)ccc2O[C@@H](C)CCCCO[C@@H]1CN(C)Cc1ccccc1 | inactive
COc1ccc(NC(=O)N(C)C[C@@H]2OCc3ccccc3-c3c(n(C)c4ccccc34)C(=O)N([C@@H](C)CO)C[C@@H]2C)cc1 | inactive
Cc1ccc(S(=O)(=O)N(C)C[C@@H]2OCCCC[C@@H](C)Oc3ccc(NS(=O)(=O)c4ccc(F)cc4)cc3C(=O)N([C@@H](C)CO)C[C@H]2C)cc1 | inactive
C[C@H]1CN([C@@H](C)CO)S(=O)(=O)c2ccc(C#CC(C)(C)O)cc2O[C@@H]1CN(C)Cc1ccc(-c2ccccc2)cc1 | inactive
COc1ccc([Si](C)(C)[C@@H]2[C@@H](CCO)O[C@]3(C(=O)N(Cc4cccc(NC(C)=O)c4)c4ccccc43)[C@H]2C)cc1 | inactive
C[C@H]1CN([C@@H](C)CO)C(=O)c2cc(NC(=O)CCN3CCOCC3)ccc2O[C@H]1CN(C)C(=O)Nc1ccc2c(c1)OCO2 | inactive
C[C@@H]1CN([C@H](C)CO)C(=O)c2cccc(NC(=O)Nc3ccc(C(F)(F)F)cc3)c2O[C@H]1CN(C)C(=O)Nc1cccc2ccccc12 | inactive
Cc1ccc(S(=O)(=O)N(C)C[C@H]2OCCCC[C@@H](C)Oc3ccc(NS(=O)(=O)c4ccc(Cl)cc4)cc3C(=O)N([C@@H](C)CO)C[C@H]2C)cc1 | inactive
CCC(=O)N1C[C@H]2[C@@H](c3ccccc31)[C@@H](CO)N2Cc1cc(F)ccc1F | inactive
Cc1ccc(S(=O)(=O)N(C)C[C@@H]2OCCCC[C@H](C)Oc3ccc(NS(=O)(=O)c4ccc(F)cc4)cc3C(=O)N([C@H](C)CO)C[C@H]2C)cc1 | inactive
C[C@H]1CN([C@@H](C)CO)C(=O)Cc2cc(NC(=O)CCCCCC(=O)Nc3ccccc3N)ccc2O[C@@H]1CN(C)Cc1ccc(Oc2ccccc2)cc1 | inactive
C[C@H]1CN([C@@H](C)CO)S(=O)(=O)c2ccc(C#CC3CC3)cc2O[C@H]1CN(C)C(=O)c1ccccn1 | inactive
